Assay results: PubChem BioAssay
Values joined by “and” are separate entries in the source; they are usually repeats but may differ in a detail not shown here. Equal values may be shown once. Active and inactive are the calls of the source.

Legend:
[1] = tested on: Plasmodium falciparum Sir2 (PF13_0152, Sir2A); assay: pfSir2 binders on small-molecule microarrays, primary screen, biochemical, small-molecule microarray, 635 nm fluorescence (AID 1098); conditions: small-molecule microarray binding, fluorescence 635 nm; higher = more signal;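 note: score merges spot fluorescence intensity with its signal-to-noise ratio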
[2] = small-molecule microarray binders of probe aDKK1, primary screen, biochemical, biotinylated probe, 635/667 nm fluorescence (AID 1099); conditions: higher = more signal;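 note: score merges 667nm spot fluorescence with signal to noise across triplicate slides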
[3] = small-molecule microarray binders of probe aCHRDL2, primary screen, biochemical, biotinylated probe, 635/667 nm fluorescence (AID 1100); conditions: higher = more signal
[4] = splicing luciferase reporter signal modulators, primary screen, spliceosome inhibition project, cell-based, HEK293, splice +/- reporter (AID 1101); conditions: luminescence, 24 h, higher = more signal, called active from +8 up or from −8 down;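 note: HEK293 cells carrying a splicing-competent luciferase reporter gene; test concentration not given here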
[5] = target: Fibroblast growth factor 10 (Homo sapiens) (UniProt O15520); assay: FGF10 binders on small-molecule microarrays, primary screen, biochemical, small-molecule microarray, 635 nm fluorescence (AID 1102); conditions: FGF10 binding, fluorescence 635 nm, higher = more signal
[6] = tested on: glycogen synthase kinase-3 (GSK3A per assay name; protocol says GSK3B); assay: GSK3 binders on small-molecule microarrays, primary screen, biochemical, small-molecule microarray, 635 nm fluorescence, GSK3A (AID 1103); conditions: small-molecule microarray binding, fluorescence 635 nm; higher = more signal; note: the record names both GSK3A and GSK3B
[7] = target: Epidermal growth factor receptor (Homo sapiens) (UniProt P00533); assay: EGFR binders on small-molecule microarrays, primary screen, biochemical, small-molecule microarray, 635 nm fluorescence (AID 1104); conditions: EGFR binding, higher = more signal;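 note: score merges 667 nm emission intensity with spot signal to noise over triplicate slides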
[8] = target: Follistatin-related protein 3 (Homo sapiens) (UniProt O95633); assay: FSTL3 binders on small-molecule microarrays, primary screen, biochemical, small-molecule microarray, 635 nm fluorescence (AID 1105); conditions: FSTL3 binding, higher = more signal;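 note: score merges emission near 667 nm and signal to noise per printed spot across three slides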
[9] = target: Dickkopf-related protein 1 (Homo sapiens) (UniProt O94907); assay: DKK1 binders on small-molecule microarrays, primary screen, biochemical, small-molecule microarray, 635 nm fluorescence scan (AID 1106); conditions: DKK1 binding, higher = more signal;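 note: score merges emission near 667 nm with signal to noise over three replicate slides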
[10] = tested on: Inhibin beta A chain (activin A); assay: INHBA (activin A) binders on microarrays, primary screen, biochemical, small-molecule microarray, 635 nm fluorescence scan (AID 1107); conditions: small-molecule microarray binding, higher = more signal;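 note: mouse activin A protein probed at 4.33 µg/mL on printed slides; score merges bound-protein fluorescence near 667 nm with spot signal-to-noise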
[11] = tested on: Human papillomavirus type 1a protein E7 (residues 44-93); assay: HPV1a E7 fragment binders on microarrays, primary screen, biochemical, small-molecule microarray, residues 44-93, 635 nm fluorescence (AID 1108); conditions: small-molecule microarray binding, fluorescence 635 nm; higher = more signal;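 note: E7 fragment applied at 1 µg/mL in TBST for 1 h at 4 C; score combines spot fluorescence with its signal to noise ratio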
[12] = modulators of HCV replicon luciferase signal, primary screen, HCV replication inhibitor project, Huh7 cells, luciferase reporter (AID 1109); conditions: 48 h, higher = more signal;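 note: huh7 hepatoma cells harbouring a luciferase neomycin HCV replicon reporter; luciferase luminescence as measure of HCV replicon replication; test concentration not given here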
[13] = target: Left-right determination factor 2 (Homo sapiens) (UniProt O00292); assay: LEFTY2 binders on small-molecule microarrays, primary screen, biochemical, small-molecule microarray, 635 nm fluorescence scan (AID 1110); conditions: LEFTY2 binding, higher = more signal
[14] = target: Calmodulin-1 (Homo sapiens) (UniProt P0DP23); assay: CALM1 binders on microarrays, EGTA buffer, profiling panel, biochemical, small-molecule microarray, Cy5-labelled CALM1 (AID 1111); conditions: Cy5-CALM1 binding fluorescence, higher = more signal;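 note: labelled calmodulin applied in Tris saline Tween buffer holding calcium plus EGTA and DTT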
[15] = target: Calmodulin-1 (Homo sapiens) (UniProt P0DP23); assay: calcium-bound CALM1 binders on microarrays, profiling panel, artefact control for SMM control-protein annotation, biochemical, small-molecule microarray, Cy5-labelled CALM1, plus calcium (AID 1112); conditions: Cy5-CALM1 binding fluorescence, higher = more signal;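 note: score merges spot fluorescence with signal to noise from triplicate slides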
[16] = small-molecule microarray binders of probe aWnt5a, primary screen, biochemical, biotinylated probe, 635/667 nm fluorescence (AID 1113); conditions: higher = more signal;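 note: score merges 667 nm fluorescence intensity with signal-to-noise per printed feature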
[17] = small-molecule microarray binders of probe aShh, primary screen, biochemical, biotinylated probe, 635/667 nm fluorescence (AID 1114); conditions: higher = more signal;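 note: probe is biotin-labelled aShh protein from a stem cell growth factor screen; measures binding of labelled protein to compounds printed on the slide; score merges feature fluorescence at 667 nm with signal-to-noise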
[18] = small-molecule microarray binders of probe aNog, primary screen, biochemical, biotinylated probe, 635/667 nm fluorescence (AID 1115); conditions: higher = more signal;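 note: probe is biotinylated aNog protein used at 0.15 µg/mL for 1 h at 4 C; z-score combines 667 nm fluorescence of each spot with its signal to noise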
[19] = target: Torsin-1A-interacting protein 1 (Homo sapiens) (UniProt Q5JTV8); assay: LAP1 binders from COS7 cell lysate, primary screen, small-molecule microarray, 635/667 nm fluorescence (AID 1116); conditions: COS7-hLAP1 lysate binding, 635 nm fluorescence, higher = more signal
[20] = target: Alpha-bungarotoxin (Bungarus multicinctus) (UniProt P60615); assay: alpha-bungarotoxin binders on microarray, profiling panel, artefact control for SMM control protein annotation, biochemical, small-molecule microarray, Alexa647 label, 635/667 nm fluorescence (AID 1117); conditions: alpha-BTX-A647 binding fluorescence, higher = more signal
Chain of Alpha-bungarotoxin (Bungarus multicinctus) (P60615 whole entry, looked up): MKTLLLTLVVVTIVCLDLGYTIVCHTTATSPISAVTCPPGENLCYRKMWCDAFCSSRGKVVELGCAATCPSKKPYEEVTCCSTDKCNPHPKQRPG

Chain of Epidermal growth factor receptor (Homo sapiens) (P00533 whole entry, looked up): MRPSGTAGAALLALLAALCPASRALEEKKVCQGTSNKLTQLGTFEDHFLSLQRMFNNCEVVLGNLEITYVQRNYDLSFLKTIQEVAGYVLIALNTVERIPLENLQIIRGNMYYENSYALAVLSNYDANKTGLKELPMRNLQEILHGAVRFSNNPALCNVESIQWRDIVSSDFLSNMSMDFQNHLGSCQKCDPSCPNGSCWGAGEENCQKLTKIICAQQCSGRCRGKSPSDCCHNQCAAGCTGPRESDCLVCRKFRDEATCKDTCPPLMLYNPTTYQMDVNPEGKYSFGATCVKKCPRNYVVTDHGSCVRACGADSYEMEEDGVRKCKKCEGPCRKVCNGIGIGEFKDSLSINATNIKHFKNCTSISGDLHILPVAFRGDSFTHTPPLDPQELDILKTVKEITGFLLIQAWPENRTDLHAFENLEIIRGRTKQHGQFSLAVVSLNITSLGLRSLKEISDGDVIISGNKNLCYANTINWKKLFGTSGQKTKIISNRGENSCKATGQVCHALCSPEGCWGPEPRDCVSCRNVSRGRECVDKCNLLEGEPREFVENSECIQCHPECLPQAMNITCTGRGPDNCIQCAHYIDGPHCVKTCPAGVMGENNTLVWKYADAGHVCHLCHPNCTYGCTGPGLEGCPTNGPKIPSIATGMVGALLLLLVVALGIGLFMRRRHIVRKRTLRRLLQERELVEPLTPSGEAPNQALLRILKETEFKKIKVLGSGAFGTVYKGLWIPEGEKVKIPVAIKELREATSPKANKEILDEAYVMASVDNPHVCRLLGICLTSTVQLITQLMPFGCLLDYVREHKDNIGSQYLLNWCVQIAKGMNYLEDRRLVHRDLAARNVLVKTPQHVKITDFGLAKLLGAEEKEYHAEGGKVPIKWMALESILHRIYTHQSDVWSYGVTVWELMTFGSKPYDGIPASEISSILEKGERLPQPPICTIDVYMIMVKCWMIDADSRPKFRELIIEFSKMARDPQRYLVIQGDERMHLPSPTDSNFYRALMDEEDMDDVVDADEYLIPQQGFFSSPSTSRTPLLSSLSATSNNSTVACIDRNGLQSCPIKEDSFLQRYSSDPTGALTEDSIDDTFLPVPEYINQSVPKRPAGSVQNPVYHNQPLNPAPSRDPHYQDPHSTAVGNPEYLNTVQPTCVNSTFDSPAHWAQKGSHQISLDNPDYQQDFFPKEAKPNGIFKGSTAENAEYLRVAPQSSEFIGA
Chain of Fibroblast growth factor 10 (Homo sapiens) (O15520 whole entry, looked up): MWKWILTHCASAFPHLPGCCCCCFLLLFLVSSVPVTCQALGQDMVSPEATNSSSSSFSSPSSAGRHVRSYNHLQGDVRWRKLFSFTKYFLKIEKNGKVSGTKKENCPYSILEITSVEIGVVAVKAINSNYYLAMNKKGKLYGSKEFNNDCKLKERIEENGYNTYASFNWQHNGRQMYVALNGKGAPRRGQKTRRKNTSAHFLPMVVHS
Chain of Left-right determination factor 2 (Homo sapiens) (O00292 whole entry, looked up): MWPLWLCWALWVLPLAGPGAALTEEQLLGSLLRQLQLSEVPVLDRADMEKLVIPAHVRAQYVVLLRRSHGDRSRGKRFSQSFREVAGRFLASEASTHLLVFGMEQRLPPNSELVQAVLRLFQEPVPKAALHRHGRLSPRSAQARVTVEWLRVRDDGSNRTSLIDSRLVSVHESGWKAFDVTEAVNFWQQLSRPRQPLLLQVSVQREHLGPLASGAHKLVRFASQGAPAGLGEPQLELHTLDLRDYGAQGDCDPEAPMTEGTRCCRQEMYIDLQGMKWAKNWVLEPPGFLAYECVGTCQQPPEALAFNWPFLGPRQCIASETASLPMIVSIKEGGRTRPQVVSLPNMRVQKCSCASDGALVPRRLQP
Chain of Dickkopf-related protein 1 (Homo sapiens) (O94907 whole entry, looked up): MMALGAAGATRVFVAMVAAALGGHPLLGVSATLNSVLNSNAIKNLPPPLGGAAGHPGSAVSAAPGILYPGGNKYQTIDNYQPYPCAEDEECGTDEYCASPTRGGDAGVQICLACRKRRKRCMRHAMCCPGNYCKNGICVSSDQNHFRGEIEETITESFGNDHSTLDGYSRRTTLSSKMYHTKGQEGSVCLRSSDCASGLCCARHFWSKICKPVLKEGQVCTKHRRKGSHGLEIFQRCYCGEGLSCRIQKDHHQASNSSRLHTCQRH
Chain of Torsin-1A-interacting protein 1 (Homo sapiens) (Q5JTV8 whole entry, looked up): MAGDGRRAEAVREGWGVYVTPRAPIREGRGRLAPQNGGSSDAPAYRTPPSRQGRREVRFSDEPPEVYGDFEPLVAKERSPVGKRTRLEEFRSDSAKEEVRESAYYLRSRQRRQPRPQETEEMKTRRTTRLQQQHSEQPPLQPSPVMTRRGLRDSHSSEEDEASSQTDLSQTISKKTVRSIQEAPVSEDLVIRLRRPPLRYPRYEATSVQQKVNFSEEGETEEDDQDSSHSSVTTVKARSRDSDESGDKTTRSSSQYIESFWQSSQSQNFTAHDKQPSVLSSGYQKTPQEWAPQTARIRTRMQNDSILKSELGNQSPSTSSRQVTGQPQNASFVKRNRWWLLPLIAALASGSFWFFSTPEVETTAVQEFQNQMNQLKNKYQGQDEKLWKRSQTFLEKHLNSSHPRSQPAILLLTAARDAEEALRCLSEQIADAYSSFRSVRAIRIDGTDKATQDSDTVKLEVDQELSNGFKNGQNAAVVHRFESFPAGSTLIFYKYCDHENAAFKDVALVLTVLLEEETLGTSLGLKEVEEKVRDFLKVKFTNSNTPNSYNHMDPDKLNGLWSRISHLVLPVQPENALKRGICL
Chain of Follistatin-related protein 3 (Homo sapiens) (O95633 whole entry, looked up): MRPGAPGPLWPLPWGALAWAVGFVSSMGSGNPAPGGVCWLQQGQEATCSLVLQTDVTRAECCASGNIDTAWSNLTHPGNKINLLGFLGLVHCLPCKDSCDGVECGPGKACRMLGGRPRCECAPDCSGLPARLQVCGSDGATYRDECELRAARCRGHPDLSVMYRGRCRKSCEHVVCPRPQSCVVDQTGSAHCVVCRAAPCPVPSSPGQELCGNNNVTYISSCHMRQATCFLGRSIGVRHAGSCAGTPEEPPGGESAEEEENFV

| Compound | composite z-score [1] | composite z-score [2] | composite z-score [3] | z-score [4] | composite z-score [5] | composite z-score [6] | composite z-score [7] | composite z-score [8] | composite z-score [9] | composite z-score [10] | composite z-score [11] | z-score [12] | composite z-score [13] | composite z-score [14] | composite z-score [15] | composite z-score [16] | composite z-score [17] | composite z-score [18] | composite z-score [19] | composite z-score [20] |
| --- | --- | --- | --- | --- | --- | --- | --- | --- | --- | --- | --- | --- | --- | --- | --- | --- | --- | --- | --- | --- |
| C[C@@H]1CC[C@H]2C(=O)NC[C@@H](O)CN2[C@H]1c1ccc(Br)cc1 | 0.102 and 0.107 | -0.214 and -0.138 | -0.0441 and -0.0598 | 0.338 (inactive) and 0.0732 (inactive) | -0.0319 and -0.141 | -0.645 and -0.288 | -0.251 and -0.159 | -0.348 and -0.394 | -0.219 and -0.179 | 0.747 and 0.211 | 0.111 and -0.325 | -0.376 and -0.362 | -0.0095 and 0.204 | -0.234 and -0.448 | -0.342 and -0.438 | -0.0758 and -0.0405 | -0.138 and 0.235 | 0.0014 and -0.194 | 0.36 and 0.348 | 0.141 and -0.195 |
| Cc1ccc(S(=O)(=O)N[C@@H]2COC(=O)CC=C[C@@H](C)[C@@H]3C=C[C@H](O)[C@@H](COC(=O)CC=C[C@H]2C)O3)cc1 | 0.527 and 0.241 | -0.553 and -0.331 | -1.15 and -0.466 | -0.371 (inactive) and -1.35 (inactive) | 0.606 and 0.174 | 0.126 and 0.233 | 0.884 and 0.383 | 1.08 and 0.451 | 1.13 and 0.389 | 1.03 and -0.134 | -0.813 and -0.0304 | -0.606 and -1.32 | 1.21 and 0.343 | -0.657 and -0.267 | -1.1 and -0.778 | -0.172 and -0.0044 | -0.0977 and -0.0035 | -0.0965 and -0.116 | 0.11 and 0.433 | -0.268 and 0.391 |
| CCOC(=O)C[C@H]1[C@H](OC(=O)c2ccccc2-c2ccccc2)[C@@H](NC(=O)Cc2ccc(OC)cc2)c2cc(OCCCO)ccc2N1C(=O)Cc1ccc(OC)cc1 | 0.463 and -0.568 | 0.659 and -0.038 | 0.675 and 0.58 | -1.05 (inactive) and -0.311 (inactive) | 0.57 and -0.0746 | 0.348 and -0.607 | -0.111 and -0.847 | 0.223 and -0.624 | -0.215 and -0.331 | 0.29 and 0.764 | 0.361 and -0.687 | -0.912 and -0.962 | 0.422 and -0.519 | 1.11 and -0.163 | 0.971 and -0.309 | -0.0346 and -0.0107 | 0.412 and -0.0977 | 0.811 and 0.467 | 0.477 and 0.415 | 0.873 and 0.224 |
| CO[C@@H]1COC(=O)CC=C[C@H](C)[C@@H](NS(=O)(=O)c2ccc(C)cc2)COC(=O)CC=C[C@@H]1C | 0.462 and 1.72 | -0.378 and -0.3 | -0.823 and -0.867 | -0.338 (inactive) and -0.57 (inactive) | 0.819 and 0.365 | 0.875 and 0.415 | 0.858 and 0.943 | 1.32 and 1.4 | 0.597 and 1.3 | -0.113 and 1.32 | 0.494 and -1.3 | -1.06 and -1.76 | 0.687 and 0.845 | -0.653 and -0.748 | -1.02 and -1.12 | -0.101 and -0.126 | 0.0121 and -0.156 | -0.23 and -0.289 | 0.149 and 0.483 | 1.15 and -0.0808 |
| CO[C@H]1COC(=O)CC=C[C@H](C)[C@H](OC)COC(=O)[C@@H](C)COC(=O)CC=C[C@@H]1C | 0.402 and 0.0429 | -0.629 and -0.472 | -1.1 and -1.05 | -0.0265 (inactive) and -0.282 (inactive) | 0.415 and 0.242 | 0.594 and 0.65 | 0.752 and 0.715 | 0.969 and 0.59 | 1.23 and 0.743 | 1.02 and 0.17 | 0.25 and -0.333 | 0.228 and 0.343 | 0.953 and 0.546 | -1.51 and -1.76 | -1.68 and -2.71 | -0.0172 and -0.147 | -0.304 and 0.0899 | -0.194 and -0.176 | 0.123 and -0.771 | -0.683 and -0.62 |
| CCCNC(=O)OC[C@H]1O[C@H](CCON=C(C)CCN2CCc3nc(-c4ccccc4)c(-c4ccccc4)cc3C2)C=C[C@@H]1Oc1ccc(OC)cc1 | 0.274 | -0.128 | -0.155 | -0.0345 (inactive) | 0.0705 | -0.0859 | 0.0142 | 0.254 | 0.431 | 0.67 | 0.518 | -3.28 | 0.135 | -0.0233 | -0.0536 | -0.0535 | -0.0299 | -0.321 | 0.32 | 0.316 |
| C=C[C@@H](C)[C@H](O)c1ccc(O)c2ccccc12 | 1.09 and 0.905 | -0.493 and -0.379 | -0.289 and 0.255 | 0.126 (inactive) and 0.292 (inactive) | -0.309 and -0.862 | -0.347 and -0.958 | 0.617 and -0.987 | 0.294 and -0.579 | 0.481 and -0.33 | 1.53 and 1.13 | -0.54 and -1.74 | -0.857 and -0.0113 | 0.265 and -0.863 | -1.27 and -1.29 | -1.21 and -1.19 | -0.224 and -0.283 | -0.0035 and -0.0709 | -0.157 and -0.299 | -0.444 and -0.659 | -0.286 and -0.508 |
| C=C[C@@H](OC)[C@H](O)c1ccc(OCCO)cc1 | 1.43 and -0.202 | 0.644 and -0.649 | 0.75 and 0.283 | -0.462 (inactive) and -2.83 (inactive) | -0.72 and -1.24 | -0.586 and -1.15 | -1.55 and -0.957 | -0.782 and -0.109 | -1.06 and -0.955 | -0.294 and -1.79 | -0.796 and -1.11 | 0.241 and -0.0944 | -1.42 and -0.132 | -1.29 and -0.831 | -0.778 and -0.247 | -0.298 and -0.242 | -0.221 and -0.138 | -0.501 and -0.393 | 0.91 and -0.0877 | -0.7 and -0.37 |
